This passage reports binding signal results from PMC7862700, “An all-to-all approach to the identification of sequence-specific readers for epigenetic DNA modifications on cytosine”.

Experiment in all cases: DAPPL (digital affinity profiling via proximity ligation, sequencing); 10 mM Tris-HCl pH 7.5, 50 mM NaCl, 1 mM DTT, 4% glycerol, room temperature, 30 min; GST-TFs on glutathione beads, 16-mer random dsDNA library, 0.1% formaldehyde crosslink after washing; high values mean tight binding
One assay addresses T1, FLI1 (Homo sapiens, UniProt Q01543 1-452).
T1 sequence: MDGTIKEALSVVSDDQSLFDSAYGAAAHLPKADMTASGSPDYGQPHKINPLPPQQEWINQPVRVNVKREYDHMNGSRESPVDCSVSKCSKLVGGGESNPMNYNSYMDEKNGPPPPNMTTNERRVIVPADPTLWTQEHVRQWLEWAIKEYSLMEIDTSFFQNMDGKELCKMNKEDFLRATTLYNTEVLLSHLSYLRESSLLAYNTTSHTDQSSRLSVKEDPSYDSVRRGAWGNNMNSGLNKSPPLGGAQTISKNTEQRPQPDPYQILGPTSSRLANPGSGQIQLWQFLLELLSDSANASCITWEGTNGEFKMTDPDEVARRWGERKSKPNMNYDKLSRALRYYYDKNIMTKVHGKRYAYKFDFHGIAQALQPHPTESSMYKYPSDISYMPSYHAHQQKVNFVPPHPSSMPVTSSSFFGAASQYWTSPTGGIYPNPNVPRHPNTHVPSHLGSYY
As to conditions: protein: recombinant; tags: N-terminal GST; dsDNA, one strand shown. A digest of the protocol:
(§1)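 Sequencing on an Illumina NextSeq500 followed washing, crosslinking with 0.1% formaldehyde, proximity ligation (BsaI/T4 ligase, 1 h, 37 °C) and PCR amplification of pools that had been incubated for 30 min at room temperature with 200 nmole of a random double-stranded 16-mer DNA library in Tris/NaCl/DTT/glycerol buffer. Each pool held DNA-barcoded human transcription factors, expressed in yeast as GST fusions and captured on glutathione beads, plus a tag-only sample. Binding signal is a hexamer's read frequency for a factor divided by its frequency in the tag-only sample.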

The target of another assay is T2, ELK1 (Homo sapiens, UniProt P19419 1-428).
T2 sequence: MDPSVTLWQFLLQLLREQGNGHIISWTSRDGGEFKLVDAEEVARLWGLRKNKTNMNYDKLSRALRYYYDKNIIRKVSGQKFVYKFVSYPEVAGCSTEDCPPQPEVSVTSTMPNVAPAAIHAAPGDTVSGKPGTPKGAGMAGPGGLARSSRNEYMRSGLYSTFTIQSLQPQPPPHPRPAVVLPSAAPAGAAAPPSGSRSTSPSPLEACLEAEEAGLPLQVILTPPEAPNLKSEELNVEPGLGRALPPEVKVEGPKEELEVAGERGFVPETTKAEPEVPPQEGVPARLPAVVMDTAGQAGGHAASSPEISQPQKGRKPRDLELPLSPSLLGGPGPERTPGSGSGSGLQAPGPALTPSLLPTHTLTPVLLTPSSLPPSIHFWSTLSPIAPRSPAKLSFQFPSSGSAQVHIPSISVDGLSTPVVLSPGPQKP
The following applies: protein: recombinant; tags: N-terminal GST; dsDNA, one strand shown. A digest of the protocol:
as §1

The target in another assay is T3, GABPA (Homo sapiens, UniProt Q06546 1-454).
T3 sequence: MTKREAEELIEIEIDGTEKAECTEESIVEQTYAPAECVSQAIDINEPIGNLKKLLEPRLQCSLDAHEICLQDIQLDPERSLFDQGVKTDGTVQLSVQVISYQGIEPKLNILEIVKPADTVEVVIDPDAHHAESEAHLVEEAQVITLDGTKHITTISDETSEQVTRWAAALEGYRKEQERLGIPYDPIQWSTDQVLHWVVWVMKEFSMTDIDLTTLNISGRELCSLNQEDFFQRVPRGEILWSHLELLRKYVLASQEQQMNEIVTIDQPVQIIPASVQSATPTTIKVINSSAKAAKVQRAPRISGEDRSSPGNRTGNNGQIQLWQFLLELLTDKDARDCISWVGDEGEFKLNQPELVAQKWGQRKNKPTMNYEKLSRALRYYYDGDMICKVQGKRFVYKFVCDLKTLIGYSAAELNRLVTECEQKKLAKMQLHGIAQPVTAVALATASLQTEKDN
The following applies: protein: recombinant; tags: N-terminal GST; dsDNA, one strand shown. A digest of the protocol: as §1

In another assay the target is T4, ERG (Homo sapiens, UniProt P11308 1-479).
T4 sequence: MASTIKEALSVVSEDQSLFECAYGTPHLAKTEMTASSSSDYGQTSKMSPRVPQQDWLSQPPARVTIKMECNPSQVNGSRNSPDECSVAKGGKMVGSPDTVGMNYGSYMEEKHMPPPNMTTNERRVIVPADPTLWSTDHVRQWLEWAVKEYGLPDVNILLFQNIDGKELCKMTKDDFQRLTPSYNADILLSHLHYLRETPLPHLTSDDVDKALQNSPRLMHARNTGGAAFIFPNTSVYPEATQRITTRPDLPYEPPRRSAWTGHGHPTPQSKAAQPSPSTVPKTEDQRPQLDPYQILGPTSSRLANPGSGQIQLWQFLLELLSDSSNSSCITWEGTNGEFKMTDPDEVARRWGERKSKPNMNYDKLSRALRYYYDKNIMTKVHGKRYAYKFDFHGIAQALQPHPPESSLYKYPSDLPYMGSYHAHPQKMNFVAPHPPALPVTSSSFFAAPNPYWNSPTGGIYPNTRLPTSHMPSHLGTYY
The following applies: protein: recombinant; tags: N-terminal GST; dsDNA, one strand shown. A digest of the protocol:
as §1

The target of a further assay is ELF1 (Homo sapiens, UniProt P32519 1-619). As to conditions: protein: recombinant; tags: N-terminal GST; dsDNA, one strand shown. A digest of the protocol: as §1
The target in a further assay is T5, EHF (Homo sapiens, UniProt Q9NZC4 1-300).
T5 sequence: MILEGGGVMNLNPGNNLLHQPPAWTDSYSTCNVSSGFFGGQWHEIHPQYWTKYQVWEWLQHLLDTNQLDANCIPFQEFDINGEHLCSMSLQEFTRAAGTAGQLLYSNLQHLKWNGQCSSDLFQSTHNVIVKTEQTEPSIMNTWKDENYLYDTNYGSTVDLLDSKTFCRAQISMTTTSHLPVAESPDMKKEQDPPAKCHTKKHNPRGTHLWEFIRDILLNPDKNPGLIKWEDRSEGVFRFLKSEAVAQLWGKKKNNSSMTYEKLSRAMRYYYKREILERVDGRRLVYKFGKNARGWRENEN
As to conditions: protein: recombinant; tags: N-terminal GST; dsDNA, one strand shown. A digest of the protocol:
as §1

The next assay deals with SPI1 (Homo sapiens, UniProt P17947 1-270). As to conditions: protein: recombinant; tags: N-terminal GST; dsDNA, one strand shown. A digest of the protocol: as §1
For another assay, the target named is SPIB (Homo sapiens, UniProt Q01892 1-262). As to conditions: protein: recombinant; tags: N-terminal GST; dsDNA, one strand shown. A digest of the protocol:
as §1

A further assay concerns the target T6, ELK3 (Homo sapiens, UniProt P41970 1-407).
T6 sequence: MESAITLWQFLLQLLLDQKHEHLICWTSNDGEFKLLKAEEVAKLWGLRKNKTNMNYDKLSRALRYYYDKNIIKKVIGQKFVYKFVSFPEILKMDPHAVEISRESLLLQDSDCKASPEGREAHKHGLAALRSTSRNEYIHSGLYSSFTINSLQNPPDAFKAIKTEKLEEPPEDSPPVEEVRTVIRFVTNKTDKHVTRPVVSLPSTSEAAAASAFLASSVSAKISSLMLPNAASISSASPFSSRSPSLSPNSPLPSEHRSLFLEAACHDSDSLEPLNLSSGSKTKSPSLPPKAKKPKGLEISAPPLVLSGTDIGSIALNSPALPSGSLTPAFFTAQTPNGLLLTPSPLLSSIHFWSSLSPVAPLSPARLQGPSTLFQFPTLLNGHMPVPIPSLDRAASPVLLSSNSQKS
The following applies: protein: recombinant; tags: N-terminal GST; dsDNA, one strand shown. A digest of the protocol: as §1

A further assay concerns the target T7, FEV (Homo sapiens, UniProt Q99581 1-238).
T7 sequence: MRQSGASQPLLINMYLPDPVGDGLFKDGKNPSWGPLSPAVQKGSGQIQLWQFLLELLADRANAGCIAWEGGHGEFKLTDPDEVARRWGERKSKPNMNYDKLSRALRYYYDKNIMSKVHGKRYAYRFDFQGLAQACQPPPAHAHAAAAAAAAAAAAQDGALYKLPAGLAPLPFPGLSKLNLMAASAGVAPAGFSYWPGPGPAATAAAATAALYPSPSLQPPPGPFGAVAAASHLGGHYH
As to conditions: protein: recombinant; tags: N-terminal GST; dsDNA, one strand shown. A digest of the protocol: as §1

The target in the next assay is ETV5 (Homo sapiens, UniProt P41161 1-510). The following applies: protein: recombinant; tags: N-terminal GST; dsDNA, one strand shown. A digest of the protocol:
as §1

In another assay the target is HSF1 (Homo sapiens, UniProt Q00613 1-529). As to conditions: protein: recombinant; tags: N-terminal GST; chain copies: 3; dsDNA, one strand shown. A digest of the protocol:
as §1

The target in a further assay is T8, SPIC (Homo sapiens, UniProt Q8N5J4 1-248).
T8 sequence: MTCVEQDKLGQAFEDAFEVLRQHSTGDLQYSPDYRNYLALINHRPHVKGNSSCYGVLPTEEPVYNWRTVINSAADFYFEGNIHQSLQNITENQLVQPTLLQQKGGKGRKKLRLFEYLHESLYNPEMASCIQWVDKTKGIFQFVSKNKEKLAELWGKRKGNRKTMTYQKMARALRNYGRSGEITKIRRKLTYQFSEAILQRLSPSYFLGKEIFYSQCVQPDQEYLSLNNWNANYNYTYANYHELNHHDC
As to conditions: protein: recombinant; tags: N-terminal GST; dsDNA, one strand shown. A digest of the protocol: as §1

For the next assay, the target named is ELF4 (Homo sapiens, UniProt Q99607 1-663). The following applies: protein: recombinant; tags: N-terminal GST; dsDNA, one strand shown. A digest of the protocol: as §1
For another assay, the target named is T9, ELK4 (Homo sapiens, UniProt P28324-2 1-405).
T9 sequence: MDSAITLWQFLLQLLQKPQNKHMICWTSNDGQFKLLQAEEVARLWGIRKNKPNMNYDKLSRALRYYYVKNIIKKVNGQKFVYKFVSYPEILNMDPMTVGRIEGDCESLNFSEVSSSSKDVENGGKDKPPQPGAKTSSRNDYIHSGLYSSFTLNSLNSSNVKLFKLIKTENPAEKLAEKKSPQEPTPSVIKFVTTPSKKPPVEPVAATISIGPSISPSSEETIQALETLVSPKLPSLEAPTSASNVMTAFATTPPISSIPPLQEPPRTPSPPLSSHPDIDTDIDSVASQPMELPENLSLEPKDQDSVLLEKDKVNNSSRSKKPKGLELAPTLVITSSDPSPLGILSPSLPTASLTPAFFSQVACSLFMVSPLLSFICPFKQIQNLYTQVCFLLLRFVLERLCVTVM
The following applies: protein: recombinant; tags: N-terminal GST; dsDNA, one strand shown. A digest of the protocol:
as §1

The target in the next assay is T10, ETV2 (Homo sapiens, UniProt O00321 1-342).
T10 sequence: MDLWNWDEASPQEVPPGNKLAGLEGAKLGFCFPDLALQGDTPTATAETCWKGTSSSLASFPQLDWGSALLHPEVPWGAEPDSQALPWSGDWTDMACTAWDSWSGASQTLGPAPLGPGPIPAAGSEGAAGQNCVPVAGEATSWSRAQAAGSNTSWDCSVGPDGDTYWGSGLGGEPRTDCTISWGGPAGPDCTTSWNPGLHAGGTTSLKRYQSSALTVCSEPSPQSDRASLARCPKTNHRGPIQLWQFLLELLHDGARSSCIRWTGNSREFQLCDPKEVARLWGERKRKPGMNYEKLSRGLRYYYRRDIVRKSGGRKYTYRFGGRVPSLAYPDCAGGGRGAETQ
The following applies: protein: recombinant; tags: N-terminal GST; dsDNA, one strand shown. A digest of the protocol:
as §1

A further assay concerns the target T11, ELF3 (Homo sapiens, UniProt P78545 1-371).
T11 sequence: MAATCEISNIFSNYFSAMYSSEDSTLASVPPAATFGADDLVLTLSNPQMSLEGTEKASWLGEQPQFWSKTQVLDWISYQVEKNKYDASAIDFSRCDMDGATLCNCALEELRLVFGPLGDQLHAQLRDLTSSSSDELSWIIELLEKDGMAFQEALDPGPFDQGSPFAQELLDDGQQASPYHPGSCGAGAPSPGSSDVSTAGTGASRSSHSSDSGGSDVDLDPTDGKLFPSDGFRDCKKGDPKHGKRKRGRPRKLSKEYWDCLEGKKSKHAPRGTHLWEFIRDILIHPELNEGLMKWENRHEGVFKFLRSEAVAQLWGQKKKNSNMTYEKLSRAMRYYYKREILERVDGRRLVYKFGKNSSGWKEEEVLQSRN
The following applies: protein: recombinant; tags: N-terminal GST; dsDNA, one strand shown. A digest of the protocol:
as §1

Another assay has as its target ETV1 (Homo sapiens, UniProt P50549 1-477). As to conditions: protein: recombinant; tags: N-terminal GST; dsDNA, one strand shown. A digest of the protocol: as §1

SPIB, sequence (Q01892 whole entry): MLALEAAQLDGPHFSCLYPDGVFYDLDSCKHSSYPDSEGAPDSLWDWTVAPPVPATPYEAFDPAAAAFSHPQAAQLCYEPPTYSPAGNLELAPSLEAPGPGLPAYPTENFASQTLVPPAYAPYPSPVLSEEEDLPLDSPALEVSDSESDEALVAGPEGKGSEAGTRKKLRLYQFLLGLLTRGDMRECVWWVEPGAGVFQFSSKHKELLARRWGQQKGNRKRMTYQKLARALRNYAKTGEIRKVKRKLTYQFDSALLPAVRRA
ETV1, sequence (P50549 whole entry): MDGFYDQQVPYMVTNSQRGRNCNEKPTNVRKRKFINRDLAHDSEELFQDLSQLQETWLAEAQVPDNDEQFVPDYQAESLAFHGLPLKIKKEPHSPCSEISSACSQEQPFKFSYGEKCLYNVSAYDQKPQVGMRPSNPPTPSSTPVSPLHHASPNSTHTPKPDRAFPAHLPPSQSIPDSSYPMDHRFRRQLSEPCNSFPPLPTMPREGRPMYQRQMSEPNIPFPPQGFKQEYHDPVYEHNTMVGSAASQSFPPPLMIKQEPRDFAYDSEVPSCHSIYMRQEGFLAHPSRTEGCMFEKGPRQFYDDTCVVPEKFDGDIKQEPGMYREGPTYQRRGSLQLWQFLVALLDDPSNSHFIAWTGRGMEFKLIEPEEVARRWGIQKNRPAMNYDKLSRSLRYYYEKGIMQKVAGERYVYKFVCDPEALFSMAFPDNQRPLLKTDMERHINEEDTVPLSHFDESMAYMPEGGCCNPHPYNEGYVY
ELF4, sequence (Q99607 whole entry): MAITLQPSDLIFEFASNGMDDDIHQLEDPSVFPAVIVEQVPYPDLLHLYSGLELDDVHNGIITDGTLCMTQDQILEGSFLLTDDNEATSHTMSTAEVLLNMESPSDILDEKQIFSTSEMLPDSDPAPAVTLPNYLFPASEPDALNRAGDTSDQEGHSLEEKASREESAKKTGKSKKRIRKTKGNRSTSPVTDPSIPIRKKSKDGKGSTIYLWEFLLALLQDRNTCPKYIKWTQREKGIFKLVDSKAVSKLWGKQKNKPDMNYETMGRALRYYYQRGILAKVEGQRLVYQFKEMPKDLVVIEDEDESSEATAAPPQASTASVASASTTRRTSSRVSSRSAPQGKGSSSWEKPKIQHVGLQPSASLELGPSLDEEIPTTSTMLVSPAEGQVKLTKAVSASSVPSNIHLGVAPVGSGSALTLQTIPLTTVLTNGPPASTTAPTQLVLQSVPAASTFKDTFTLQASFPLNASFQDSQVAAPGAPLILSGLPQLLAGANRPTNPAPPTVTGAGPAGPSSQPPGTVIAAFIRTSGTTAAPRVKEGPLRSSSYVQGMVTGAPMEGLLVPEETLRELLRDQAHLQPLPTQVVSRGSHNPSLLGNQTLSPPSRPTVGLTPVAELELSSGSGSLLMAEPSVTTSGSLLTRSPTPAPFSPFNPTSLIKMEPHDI
HSF1, sequence (Q00613 whole entry): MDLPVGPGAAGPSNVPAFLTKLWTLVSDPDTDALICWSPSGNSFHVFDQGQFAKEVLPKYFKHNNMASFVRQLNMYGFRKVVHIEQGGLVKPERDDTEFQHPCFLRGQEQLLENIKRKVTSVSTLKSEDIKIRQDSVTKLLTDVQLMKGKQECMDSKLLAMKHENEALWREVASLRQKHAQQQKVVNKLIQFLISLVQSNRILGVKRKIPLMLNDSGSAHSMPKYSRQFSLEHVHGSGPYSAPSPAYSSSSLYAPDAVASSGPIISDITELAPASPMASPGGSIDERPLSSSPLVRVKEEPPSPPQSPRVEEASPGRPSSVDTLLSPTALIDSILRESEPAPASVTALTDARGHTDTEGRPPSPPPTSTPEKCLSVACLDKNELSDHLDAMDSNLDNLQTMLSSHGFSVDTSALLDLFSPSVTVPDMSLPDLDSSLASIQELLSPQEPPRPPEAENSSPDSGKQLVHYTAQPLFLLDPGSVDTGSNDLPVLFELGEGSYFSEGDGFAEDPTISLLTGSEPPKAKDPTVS
ELF1, sequence (P32519 whole entry): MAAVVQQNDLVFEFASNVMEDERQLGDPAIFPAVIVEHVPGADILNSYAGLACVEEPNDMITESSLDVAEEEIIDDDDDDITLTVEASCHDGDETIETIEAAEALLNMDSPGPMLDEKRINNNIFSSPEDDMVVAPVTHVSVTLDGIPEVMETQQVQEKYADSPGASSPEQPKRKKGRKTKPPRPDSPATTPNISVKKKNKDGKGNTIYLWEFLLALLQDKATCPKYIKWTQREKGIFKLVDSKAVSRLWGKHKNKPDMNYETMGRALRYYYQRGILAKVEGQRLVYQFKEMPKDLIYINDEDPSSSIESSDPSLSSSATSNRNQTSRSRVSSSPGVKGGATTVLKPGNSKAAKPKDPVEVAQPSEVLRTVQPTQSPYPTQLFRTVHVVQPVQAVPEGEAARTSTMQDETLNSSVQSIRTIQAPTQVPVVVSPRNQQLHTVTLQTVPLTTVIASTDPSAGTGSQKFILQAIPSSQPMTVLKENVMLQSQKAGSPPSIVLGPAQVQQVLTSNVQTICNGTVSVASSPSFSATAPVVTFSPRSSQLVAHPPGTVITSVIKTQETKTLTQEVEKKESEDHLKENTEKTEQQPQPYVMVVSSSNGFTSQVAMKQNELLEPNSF
ETV5, sequence (P41161 whole entry): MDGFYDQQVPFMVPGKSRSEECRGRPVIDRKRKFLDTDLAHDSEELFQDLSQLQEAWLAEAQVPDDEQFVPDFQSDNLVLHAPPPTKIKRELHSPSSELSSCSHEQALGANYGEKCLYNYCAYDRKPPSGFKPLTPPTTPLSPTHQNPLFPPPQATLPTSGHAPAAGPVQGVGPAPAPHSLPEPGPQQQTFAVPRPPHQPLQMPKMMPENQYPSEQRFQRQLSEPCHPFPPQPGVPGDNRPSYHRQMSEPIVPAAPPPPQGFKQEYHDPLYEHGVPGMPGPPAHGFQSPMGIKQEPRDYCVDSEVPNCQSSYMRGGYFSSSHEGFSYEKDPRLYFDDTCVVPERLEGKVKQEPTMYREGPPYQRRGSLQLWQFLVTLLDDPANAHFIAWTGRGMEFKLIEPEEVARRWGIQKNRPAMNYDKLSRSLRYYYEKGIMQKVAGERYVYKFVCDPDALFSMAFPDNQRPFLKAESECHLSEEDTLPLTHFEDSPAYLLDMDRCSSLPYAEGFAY

Consider ATGGGC, for which the binding signal was 1.28 fold enrichment (6-mer frequency, TF over GST control) with FLI1; 1.29 fold enrichment (6-mer frequency, TF over GST control) with ELK1; 1.3 fold enrichment (6-mer frequency, TF over GST control) in the assay with GABPA; 1.26 fold enrichment (6-mer frequency, TF over GST control) with ERG; 1.27 fold enrichment (6-mer frequency, TF over GST control) with ELF1; 1.32 fold enrichment (6-mer frequency, TF over GST control) in the assay with EHF. Also, the binding signal with SPI1 was 1.35 fold enrichment (6-mer frequency, TF over GST control); with SPIB, 1.3 fold enrichment (6-mer frequency, TF over GST control); with ELK3, 1.37 fold enrichment (6-mer frequency, TF over GST control); with FEV, 1.28 fold enrichment (6-mer frequency, TF over GST control); with ETV5, 1.25 fold enrichment (6-mer frequency, TF over GST control); with HSF1, 1.03 fold enrichment (6-mer frequency, TF over GST control). In addition, the binding signal was 1.35 fold enrichment (6-mer frequency, TF over GST control) with SPIC; 1.35 fold enrichment (6-mer frequency, TF over GST control) with ELF4; 1.49 fold enrichment (6-mer frequency, TF over GST control) in the assay with ELK4; 1.17 fold enrichment (6-mer frequency, TF over GST control) with ETV2; 1.24 fold enrichment (6-mer frequency, TF over GST control) with ELF3; 1.19 fold enrichment (6-mer frequency, TF over GST control) with ETV1.
